# Results published in PubChem BioAssay (NCATS).
# Results filed as inconclusive are left out. Entries that show only a call come without a potency. Unmarked numbers belong to inactive results. Activity calls are given as the source filed them. Calls follow the shape of the dose curve; as a rule, active = well fitted curve in the direction sought with a large enough effect; inconclusive = small, poorly fitted or top-dose-only effect, or another doubt; inactive = no such curve, though single readings can be large; an effect the other way counts as inactive or inconclusive.
# What was measured:
# [1] = molecular target: Rap guanine nucleotide exchange factor 3 (Homo sapiens) (UniProt O95398); test: Confirmatory qHTS for antagonist of cAMP-regulated guanine nucleotide exchange factor 3 (EPAC1) (AID 1645880); conditions: EPAC1 Rap1B-BODIPY-GDP exchange, fluorescence; activity, negative = inhibition: at 115 µM (top of the series); also: nearly all actives have a fitted effect of over 55% in size; also: potency is read from the fitted curve at half-maximal effect
# Rap guanine nucleotide exchange factor 3 (Homo sapiens), sequence (O95398 whole entry, looked up): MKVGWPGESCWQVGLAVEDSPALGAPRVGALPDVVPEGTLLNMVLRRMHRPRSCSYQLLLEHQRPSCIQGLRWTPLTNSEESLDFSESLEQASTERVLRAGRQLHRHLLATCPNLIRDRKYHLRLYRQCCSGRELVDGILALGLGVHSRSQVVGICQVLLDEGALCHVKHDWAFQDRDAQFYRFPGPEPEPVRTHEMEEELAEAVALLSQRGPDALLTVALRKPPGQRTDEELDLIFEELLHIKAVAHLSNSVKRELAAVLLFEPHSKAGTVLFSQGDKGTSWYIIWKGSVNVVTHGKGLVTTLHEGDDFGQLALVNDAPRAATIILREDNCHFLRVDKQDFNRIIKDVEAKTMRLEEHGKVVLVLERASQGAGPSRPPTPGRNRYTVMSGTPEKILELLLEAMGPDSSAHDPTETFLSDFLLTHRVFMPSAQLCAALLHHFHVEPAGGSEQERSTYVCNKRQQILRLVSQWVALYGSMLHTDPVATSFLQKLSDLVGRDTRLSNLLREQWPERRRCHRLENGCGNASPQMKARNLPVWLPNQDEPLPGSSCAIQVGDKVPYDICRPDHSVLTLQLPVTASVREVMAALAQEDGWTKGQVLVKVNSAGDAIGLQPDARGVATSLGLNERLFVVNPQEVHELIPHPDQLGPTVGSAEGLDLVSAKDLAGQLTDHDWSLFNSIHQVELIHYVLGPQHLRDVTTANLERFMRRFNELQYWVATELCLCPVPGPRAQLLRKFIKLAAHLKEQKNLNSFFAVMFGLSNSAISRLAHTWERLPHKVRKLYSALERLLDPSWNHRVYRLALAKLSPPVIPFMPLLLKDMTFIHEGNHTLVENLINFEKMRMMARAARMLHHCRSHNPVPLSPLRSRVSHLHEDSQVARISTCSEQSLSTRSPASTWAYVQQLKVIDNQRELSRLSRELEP
# In short: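 Released BODIPY-GDP fluoresces less than Rap1-bound BODIPY-GDP; the signal is followed at 480/540 nm at 5-min intervals over 30 min, after 5 min at room temperature. Reactions contain 100 nM EPAC1, 250 nM RAP1B-BODIPY-GDP and 50 uM GDP; results are normalized to ATA and DMSO.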
# [2] = molecular target: Rap guanine nucleotide exchange factor 3 (Homo sapiens) (UniProt O95398); test: Confirmatory qHTS for agonist of cAMP-regulated guanine nucleotide exchange factor 3 (EPAC1) (AID 1645881); also: nearly all actives have a fitted effect of over 75% in size; also: potency is read from the fitted curve at half-maximal effect
# [3] = molecular target: Rap guanine nucleotide exchange factor 3 (Homo sapiens) (UniProt O95398); test: Counterscreen qHTS for antagonist of cAMP-regulated guanine nucleotide exchange factor 3 (EPAC1) (AID 1645888)
# In short: (§1)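 Rap1B-BODIPY-GDP 250 nM + GDP 50 uM; cpds 7-pt, final 9.74 nM–152 uM (activator mode) or from 7.32 nM upwards (inhibitor mode); RT; FI 480/540 nm at 5 and 30 min, then ± cAMP, reread.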
# [4] = molecular target: Rap guanine nucleotide exchange factor 4 (Homo sapiens) (UniProt Q8WZA2); test: Confirmatory qHTS for antagonist of cAMP-regulated guanine nucleotide exchange factor 4 (EPAC2) (AID 1645885); also: nearly all actives have a fitted effect of over 25% in size; also: potency is read from the fitted curve at half-maximal effect
# Rap guanine nucleotide exchange factor 4 (Homo sapiens), sequence (Q8WZA2 whole entry, looked up): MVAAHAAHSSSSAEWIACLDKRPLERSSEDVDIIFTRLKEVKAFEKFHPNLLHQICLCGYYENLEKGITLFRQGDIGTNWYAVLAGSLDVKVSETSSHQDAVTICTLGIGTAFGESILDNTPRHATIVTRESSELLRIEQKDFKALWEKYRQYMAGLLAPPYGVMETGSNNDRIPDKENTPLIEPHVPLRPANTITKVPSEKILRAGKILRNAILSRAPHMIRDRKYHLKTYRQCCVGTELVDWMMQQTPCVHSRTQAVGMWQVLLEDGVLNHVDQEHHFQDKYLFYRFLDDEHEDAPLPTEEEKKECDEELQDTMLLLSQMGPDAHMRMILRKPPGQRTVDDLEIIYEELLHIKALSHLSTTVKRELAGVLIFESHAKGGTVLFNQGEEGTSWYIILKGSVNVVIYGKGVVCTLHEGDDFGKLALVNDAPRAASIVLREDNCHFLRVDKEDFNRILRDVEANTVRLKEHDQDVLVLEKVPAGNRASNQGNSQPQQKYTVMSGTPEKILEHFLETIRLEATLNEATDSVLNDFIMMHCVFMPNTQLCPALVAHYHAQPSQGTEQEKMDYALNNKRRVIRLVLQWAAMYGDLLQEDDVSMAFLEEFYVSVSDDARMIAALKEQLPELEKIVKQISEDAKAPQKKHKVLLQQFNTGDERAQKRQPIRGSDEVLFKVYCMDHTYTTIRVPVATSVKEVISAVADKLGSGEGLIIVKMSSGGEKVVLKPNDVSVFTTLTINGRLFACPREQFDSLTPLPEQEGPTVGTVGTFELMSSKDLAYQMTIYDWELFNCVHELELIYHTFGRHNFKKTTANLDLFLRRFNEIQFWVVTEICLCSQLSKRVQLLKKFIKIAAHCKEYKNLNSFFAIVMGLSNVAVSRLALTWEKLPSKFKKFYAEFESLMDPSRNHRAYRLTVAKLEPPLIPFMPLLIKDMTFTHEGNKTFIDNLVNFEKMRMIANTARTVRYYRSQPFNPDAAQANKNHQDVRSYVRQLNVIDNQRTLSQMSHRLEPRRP
# [5] = molecular target: Rap guanine nucleotide exchange factor 3 (Homo sapiens) (UniProt O95398); test: Counterscreen qHTS for agonist of cAMP-regulated guanine nucleotide exchange factor 3 (EPAC1) (AID 1645889); also: nearly all actives have a fitted effect of over 40% in size; also: potency is read from the fitted curve at half-maximal effect
# In short: as §1
# [6] = molecular target: Tyrosyl-DNA phosphodiesterase 1 (Homo sapiens) (UniProt Q9NUW8); test: Confirmation Assay for Inhibitors of Tyrosyl-DNA Phosphodiesterase (TDP1) (AID 489007); conditions: recombinant human TDP1 enzymatic activity, dose-response; also: potency is read from the fitted curve at half-maximal effect; nearly all actives have a fitted effect of over 40% in size
# Tyrosyl-DNA phosphodiesterase 1 (Homo sapiens), sequence (Q9NUW8 whole entry, looked up): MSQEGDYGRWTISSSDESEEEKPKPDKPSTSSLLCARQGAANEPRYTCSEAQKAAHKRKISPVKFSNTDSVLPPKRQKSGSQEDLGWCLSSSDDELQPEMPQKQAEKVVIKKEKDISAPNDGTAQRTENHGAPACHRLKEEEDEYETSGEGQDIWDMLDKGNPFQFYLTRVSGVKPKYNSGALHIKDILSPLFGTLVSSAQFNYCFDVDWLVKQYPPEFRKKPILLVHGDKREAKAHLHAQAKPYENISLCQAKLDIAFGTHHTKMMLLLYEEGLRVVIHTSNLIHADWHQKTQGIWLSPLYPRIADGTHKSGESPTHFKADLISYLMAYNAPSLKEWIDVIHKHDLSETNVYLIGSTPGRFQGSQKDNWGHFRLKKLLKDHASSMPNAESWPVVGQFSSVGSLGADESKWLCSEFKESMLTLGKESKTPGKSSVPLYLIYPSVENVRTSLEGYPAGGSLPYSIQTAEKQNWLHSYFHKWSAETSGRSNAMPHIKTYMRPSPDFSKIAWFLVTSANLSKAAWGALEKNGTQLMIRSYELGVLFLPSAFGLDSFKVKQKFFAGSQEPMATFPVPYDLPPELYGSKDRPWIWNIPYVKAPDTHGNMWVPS
# In short: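 AlphaScreen read-out: streptavidin donor and anti-FITC acceptor beads (10 ug/ml) bind intact substrate, so Tdp1 removal of tyrosine-FITC lowers signal. Enzyme 1 nM, substrate 15 nM, 5 min reaction at room temperature after 15 min compound preincubation.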
# [7] = molecular target: Tumor susceptibility gene 101 protein (Homo sapiens) (UniProt Q99816); test: qHTS Assay for Iinhibitors of HIV-1 Budding by Blocking the Interaction of PTAP/TSG101: Hit Validation (AID 651600); also: nearly all actives have a fitted effect of over 70% in size; also: potency is read from the fitted curve at half-maximal effect
# Tumor susceptibility gene 101 protein (Homo sapiens), sequence (Q99816 whole entry, looked up, the tested form may be a part): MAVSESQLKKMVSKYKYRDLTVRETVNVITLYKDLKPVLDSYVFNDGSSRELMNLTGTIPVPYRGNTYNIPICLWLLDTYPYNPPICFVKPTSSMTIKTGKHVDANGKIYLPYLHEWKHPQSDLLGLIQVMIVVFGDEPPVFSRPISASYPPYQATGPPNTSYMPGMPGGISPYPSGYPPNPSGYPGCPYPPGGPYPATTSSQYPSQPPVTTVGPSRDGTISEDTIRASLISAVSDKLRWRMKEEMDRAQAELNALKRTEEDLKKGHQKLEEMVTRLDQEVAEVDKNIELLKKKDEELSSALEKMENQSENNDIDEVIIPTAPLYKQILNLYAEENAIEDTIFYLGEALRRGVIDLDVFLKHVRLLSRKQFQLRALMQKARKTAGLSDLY
# In short: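 Fluorescence polarization binding assay: Tsg101 binding domain (10 uM) mixed with compounds and FITC-labeled PTAP peptide (50 nM) in HEPES pH 7.5, 0.15 M NaCl, 0.01% Tween 20, EDTA, TCEP; 20 min at r.t.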
compound,measurement,setting,value
COc1ccc(C2CC(=O)Oc3cc(C)cc(C)c32)cc1 (stereo not given),Potency,[1],inactive
same,Potency,[2],inactive
same,Potency,[3],inactive
CCCCn1nnnc1C(c1cc2ccccc2o1)N1CCCC1 (stereo not given),Potency,[1],inactive
same,Potency,[2],inactive
same,Potency,[3],inactive
Cc1cc2ccccn2c1C(=O)c1ccc(F)cc1,Potency,[1],inactive
same,Potency,[2],inactive
same,Potency,[3],inactive
Cc1ccc(C23CC4CC(CC(C(=O)N(C)C)(C4)C2)C3)cc1,Potency,[1],inactive
same,Potency,[2],inactive
same,Potency,[3],inactive
COc1ccccc1NC(=O)Cc1ccc(-c2ccccc2)cc1,Potency,[1],inactive
same,Potency,[2],inactive
same,Potency,[4],inactive
same,Potency,[5],inactive
CN(Cc1ccccc1)c1nc(-c2ccc(F)cc2)cc(C(F)(F)F)n1,Potency,[6],28.2 µM (active)
same,Potency,[1],inactive
same,Potency,[2],inactive
same,Potency,[4],0.0849 µM (active)
same,Potency,[3],inactive
same,Potency,[5],inactive
Nc1cccc2c(O)cc(S(=O)(=O)O)cc12,Potency,[7],18.3 µM (active)
same,Potency,[1],13.5 µM (active)
same,Potency,[2],50.1 µM (active)
same,Potency,[4],0.757 µM (active)
same,Potency,[3],inactive
same,Potency,[5],79.4 µM (active)
COc1cc(NC(C)=O)ccc1-c1cc2ccccc2oc1=O,Potency,[1],inactive
same,Potency,[2],inactive
same,Potency,[3],inactive
CCN(CC)c1ccc(/C=c2\sc3nc4ccccc4n3c2=O)c(O)c1,Potency,[7],inactive
same,Potency,[1],inactive
same,Potency,[2],inactive
same,Potency,[4],inactive
same,Potency,[3],inactive
same,Potency,[5],56.2 µM (active)
O=C(O)c1ccc(NC(=O)C(c2ccccc2)c2ccccc2)cc1,Potency,[1],inactive
same,Potency,[2],inactive
same,Potency,[3],inactive
CCc1ccc[n+](-c2[nH]c(=O)sc2/C=N/NC([S-])=Nc2ccccc2)c1,Potency,[7],14.6 µM (active)
same,Potency,[1],inactive
same,Potency,[2],inactive
same,Potency,[4],inactive
same,Potency,[3],inactive
same,Potency,[5],50.1 µM (active)
Cc1nn(-c2c(Cl)cc(Cl)cc2Cl)c(=O)c2ccccc12,Potency,[1],inactive
same,Potency,[2],inactive
same,Potency,[3],inactive
CCCCc1c(C)nc2ccccc2c1SCCC#N,Potency,[1],inactive
same,Potency,[2],inactive
same,"activity change, negative = inhibition",[3],-10% [at 30.8 µM]
COc1ccc(-n2cc(-c3ccccc3)c3c(N4CCOCC4)ncnc32)cc1,Potency,[1],inactive
same,Potency,[2],inactive
same,Potency,[3],inactive
